PubChem BioAssay AID709 (SRMLSC, 2007)
The campaign covered roughly 65,000 compounds. About 3,600 (5.5%) were called active.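 The calls were made as follows: active = at 10 µM, mean starting fluorescence two-fold or more over control wells; inactive = the rest.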 The entries come from a sample that favours actives as a whole.

experiment: intrinsic fluorescence of library compounds, ex339/em460 – biochemical, MLSMR library, data from DPM-DC assay, artefact control, profiling panel (AID 709); details: compound autofluorescence, ex339/em460 nm, NADH buffer; at 10 µM; stronger effect = higher value; 1 = no-compound wells, NADH background;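 also: signal is the first read of a kinetic run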

SMILES	fluorescence fold increase
CCc1ccc2oc(=O)cc(CN3CCCCC3C)c2c1 (centres undefined)	1.11 (inactive)
Cc1ccc(C(=O)Nc2nnc(-c3cccs3)s2)cc1C	3.04 (active)
COc1ccccc1N1CCN(C(=O)c2cc3c(-c4ccc(Cl)cc4)nn(C)c3s2)CC1	1.07 (inactive)
O=C1c2ccccc2C(O)N1Cc1ccccc1Cl (centres undefined)	1.04 (inactive)
NC(=NC(=O)c1ccccc1)C1=C(O)CCC1=O	1.14 (inactive)
CCOC(=O)CN1C(=O)C(O)(CC(=O)c2ccccn2)c2ccccc21 (centres undefined)	1.04 (inactive)
CN(C)c1nc2n(c(=O)n1)CCO2	1.07 (inactive)
COc1ccc(NS(=O)(=O)c2ccc(NC(=O)C(C)(C(F)(F)F)C(F)(F)F)cc2)nn1	1.11 (inactive)
CC(C)(C)c1nc(NCC2CCCO2)c2nnn(Cc3ccccc3)c2n1 (centres undefined)	1.16 (inactive)
O=C(O)CC(c1ccccc1)n1cnnn1 (centres undefined)	1.14 (inactive)
COc1ccc(N2CCN(C(=O)CSc3nc4cc(OC)c(OC)cc4cc3C#N)CC2)cc1	1.03 (inactive)
Fc1ccccc1CCNc1nnnn1-c1ccccc1	1.11 (inactive)
Cc1ccc(S(=O)(=O)NC(C)C(=O)Nc2ccccc2C(=O)N2CCCC2)cc1 (centres undefined)	1.1 (inactive)
COc1ccc(OC)c2c1sc(=NC(=O)CN1C(=O)CCC1=O)n2C	1.13 (inactive)
O=C(CSc1nc(-c2ccco2)cc(C(F)(F)F)n1)NCc1cccs1	1.14 (inactive)
Cn1c(=O)c2cn(-c3cccc4ccccc34)cc2n(C)c1=O	1.28 (inactive)
Clc1ccc(Cc2nnc(-c3cccs3)o2)cc1	1.11 (inactive)
CCc1ccc(NC(=O)CSc2nc3ccccc3c(=O)n2CCN2CCOCC2)cc1	1.09 (inactive)
CCOC(=O)N1CCN(C(=O)c2cc3c(ccc4ccccc43)oc2=O)CC1	3.93 (active)
CC1CN(C2CCN(C(=O)COc3ccccc3)CC2)CC(C)O1 (centres undefined)	1.1 (inactive)
COc1ccc(S(=O)(=O)N2CCCC2)c(C)c1C	1.06 (inactive)
O=S(=O)(NCCNS(=O)(=O)c1ccccc1)c1ccccc1	1.04 (inactive)

SMILES	fluorescence fold increase
COc1ccc2nc(NC3=NCN(CC4CCCO4)CN3)nc(C)c2c1 (centres undefined)	1.66 (inactive)
COc1cc(NS(=O)(=O)c2ccc(NC(C)=O)cc2)cc(OC)c1	1.13 (inactive)
CO/N=C(\C(=O)N[C@@H]1C(=O)N2C(C(=O)O)=C(COC(C)=O)CS[C@H]12)c1csc(N)n1 (stereo in doubt)	1.08 (inactive)
O=[n+]1c2c(n([O-])c3cc(Br)ccc31)CCC2	1.07 (inactive)
CC(=O)c1ccc(NC(=O)N[C@@H](Cc2ccccc2)C(=O)O)cc1	1.09 (inactive)
O=C(Nc1nncs1)c1ccccc1NS(=O)(=O)c1cccs1	2.5 (active)
CCOC(=O)N1CCN(C(=O)c2nn(-c3ccc(C)cc3)c(=O)c3c2c2ccccc2n3C)CC1	2.21 (active)
Cn1c(=O)[nH]c(=O)c2c1nc(Br)n2CCCCSc1nc2ccccc2o1	1.1 (inactive)
CCOC(=O)N1CCN(C(=O)CSc2ccc(Cl)cc2)CC1	1.07 (inactive)
Cc1cccc(-n2ncc3c(N4CCc5ccccc54)ncnc32)c1	2.26 (active)
Cc1ccc2oc(=O)c3cnn(CC(=O)N4CCN(c5ccccn5)CC4)c3c2c1	1.1 (inactive)
CC(C)OC(=O)C(C#N)c1nc2ccccc2nc1N1CCN(Cc2ccccc2)CC1 (centres undefined)	1.82 (inactive)
COc1ccc(-c2ccc(-c3noc(-c4ccncc4)n3)c(OC)n2)cc1	3 (active)
CSc1nc(C)nc2c1c(=O)n(C)c(=O)n2C	1.11 (inactive)
Cc1ccc(C)c(NC(=O)CSc2nnc(Cc3cccn3C)n2-c2ccc(F)cc2)c1	1.08 (inactive)
Cc1cc(NC(=O)c2cnn3cccnc23)n(-c2ccccc2)n1	1.13 (inactive)
CCCCOc1ccc(-c2ncc(C(=O)OCC)c(N)n2)cc1	1.17 (inactive)
C/C(O)=C\c1nc(=O)c2c(C)cc(C)nc2n1-c1ccccc1	1.08 (inactive)
Cc1ccc(C(=O)N2CCCCCC2)cc1Br	1.08 (inactive)
Cc1cc(C)cc(N(CC(=O)Nc2c(C)n(C)n(-c3ccccc3)c2=O)S(C)(=O)=O)c1	1.04 (inactive)
COc1ccc(-c2nnc(SC(C)C#N)o2)cc1 (centres undefined)	1.08 (inactive)
COCCn1nnnc1C(c1cc2ccc(OC)cc2[nH]c1=O)N1CCc2ccccc2C1 (centres undefined)	1.12 (inactive)

SMILES	fluorescence fold increase
Cc1cc(C)c2c(c1)c(C)cc1nnc(SCC(=O)NCc3ccco3)n12	1.45 (inactive)
CC(=O)c1cc2c(cc1N)OCO2	1.13 (inactive)
COc1ccc(CNC2CCCCC2)cc1	1.1 (inactive)
CC1(C)CC(=O)C=C(NCCCN2CCCC2=O)C1	1.11 (inactive)
COc1ccc(/C(O)=C2/C(=O)C(=O)N(c3nc(C)c(C)s3)C2c2ccco2)cc1 (centres undefined)	1.08 (inactive)
O=C1CC2(CCCCC2)Oc2ccc(OCC(=O)N3CCOCC3)cc21	5.15 (active)
COc1ccc2c(c1OC)C(=O)OC2c1c(O)nc(SC)n(-c2ccccc2)c1=O (centres undefined)	1.06 (inactive)
O/N=C(\c1ccc2c(c1)OCCO2)C1CCCCC1	1.08 (inactive)
CCOc1cc2c(cc1OCC)C(C(=O)O)C(c1ccc(OC)c(O)c1)N(C)C2=O (centres undefined)	1.02 (inactive)
CN1CCN(S(=O)(=O)c2ccc3[nH]cc(C(=O)O)c(=O)c3c2)CC1	2.17 (active)
CN(CCc1ccccn1)S(=O)(=O)c1ccc2c3c(cccc13)C(=O)N2	3.89 (active)
CCOc1c(OC)cc(C2C(C#N)=C(N)Oc3n[nH]c(-c4ccncc4)c32)cc1OC (centres undefined)	1.13 (inactive)
CN(C)CCCNc1c2c(c(C#N)c3nc4ccccc4n13)CCC2	2.1 (active)
CC(C)n1c(C(O)c2ccccc2)nc2ccccc21 (centres undefined)	1.13 (inactive)
COc1ccc(-n2c(C)nc3c(cnn3-c3ccccc3)c2=O)cc1	1.1 (inactive)
Cc1ccc(OCCCC(=O)N2CCOCC2)c(C)c1	1.13 (inactive)
COCCCNC(=O)c1c(F)c(F)c(F)c(F)c1F	1.04 (inactive)
COc1ccc(C(=O)OCC(=O)c2ccc(C)c(S(=O)(=O)N3CCOCC3)c2)cc1OC	1 (inactive)
Cc1cc(O)ccc1-c1cnc2ccccc2n1	1.05 (inactive)
Cc1ccc(S(=O)(=O)C(C#N)c2nc3ccccc3nc2N2CCCC2)cc1C (centres undefined)	2.44 (active)
